Compound activity (PubChem BioAssay)
A selection: hits, their analogues and other compounds. The true share with any hit is near 1.6%.
KCNQ2 inh – blocks the rat KCNQ2 potassium channel; O88943; CHO-K1 KCNQ2, FluxOR thallium flux, 20 min; hits give low values; B-score at 10 µM; 1.1% of 310,000 active;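 active = fluorescence ratio B-score at most minus 3 library SDs, with starting brightness B-score within 2 library SDs, cut at about -5.5 in these data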
KCNQ2 pot – KCNQ2 (rat) channel potentiation; O88943; CHO-K1 KCNQ2, FluxOR thallium flux fluorescence; hits give high values; B-score at 10 µM; 0.54% of 310,000 active;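 active = fluorescence ratio B-score at least 3 SD of library B-scores, with initial fluorescence B-score within 3 of them, cut at about 5.3 in these data; same plate scores as AID 2156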;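 also: B-score of peak minus minimum over baseline fluorescence ratio after K+ and Tl+ stimulus; positive B-score means potentiation of KCNQ2 with more thallium influx and brighter signal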
KCNQ2 inh conf – rat KCNQ2 channel inhibition, confirmatory screen; shares compounds with KCNQ2 inh; KCNQ2-expressing cells, thallium flux; hits give low values; activity change, negative = inhibition, % at 10 µM; 57% of 1,000 active
KCNQ1 spec – KCNQ2 inhibitor that also affects human KCNQ1 channel; KCNQ1-expressing cells, FluxOR thallium flux fluorescence; hits give low values; activity change, negative = inhibition, % at 10 µM; 15% of 1,000 active; shares compounds with KCNQ2 inh;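 active = activity change at least 3 SD of negative controls below their mean in both duplicate wells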;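 also: CHO cells stably transfected with KCNQ1 and depolarized by potassium stimulus; peak minus minimum fluorescence over baseline after thallium addition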
Target sequence (P51787 whole entry, looked up): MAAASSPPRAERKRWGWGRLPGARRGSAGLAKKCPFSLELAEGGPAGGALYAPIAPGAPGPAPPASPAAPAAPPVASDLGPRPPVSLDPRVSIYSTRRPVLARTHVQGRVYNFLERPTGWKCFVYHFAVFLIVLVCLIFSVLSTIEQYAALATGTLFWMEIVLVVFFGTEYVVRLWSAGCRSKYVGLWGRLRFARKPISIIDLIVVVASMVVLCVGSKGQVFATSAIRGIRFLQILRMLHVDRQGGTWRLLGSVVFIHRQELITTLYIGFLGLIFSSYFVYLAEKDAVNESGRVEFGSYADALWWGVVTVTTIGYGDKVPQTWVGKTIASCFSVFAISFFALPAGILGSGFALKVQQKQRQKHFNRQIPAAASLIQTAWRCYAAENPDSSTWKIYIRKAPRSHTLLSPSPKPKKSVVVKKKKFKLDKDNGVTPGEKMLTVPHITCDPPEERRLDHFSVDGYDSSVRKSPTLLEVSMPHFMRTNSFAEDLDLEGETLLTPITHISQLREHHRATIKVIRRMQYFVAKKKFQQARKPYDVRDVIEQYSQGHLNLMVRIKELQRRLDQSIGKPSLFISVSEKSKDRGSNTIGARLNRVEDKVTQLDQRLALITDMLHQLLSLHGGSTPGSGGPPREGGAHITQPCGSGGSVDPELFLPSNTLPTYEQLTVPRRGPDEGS
CHO parental ctr – KCNQ2 inhibitor counter-screen hit in parental CHO cells | shares compounds with KCNQ2 inh | activity change, % at 10 µM | 14% of 1,000 active | thallium flux counter-screen; hits give low values
KCNQ2 patch conf – confirmation of rat KCNQ2 potassium channel inhibitors | shares compounds with KCNQ2 inh | KCNQ2-expressing cells, automated patch clamp current | calls only at 10 µM | 49% of 550 active | AID 588531
Numbers stand for hits; n = inactive; x = no result given; + = active, no number. Unless noted, no rule for the calls is given here.

SMILES	KCNQ2 inh	KCNQ2 pot	KCNQ2 inh conf	KCNQ1 spec	CHO parental ctr	others
CN(CC(=O)Nc1c(Cl)cccc1Cl)C(=O)c1cc(S(=O)(=O)N(C)C)ccc1N1CCCC1	n	n	x	x	x
COc1cc(NC(=O)c2csc(-c3ccncc3)n2)cc(C(=O)Nc2cccc(C(F)(F)F)c2)c1	-6.87	n	-20.0%	n	n	KCNQ2 patch conf=n
O=C(Nc1ccccc1C(=O)O)c1cc(S(=O)(=O)N2CCCCC2)c(Cl)cc1Cl	n	x	x	x	x
COC(=O)c1cc(S(=O)(=O)N2CCC(c3cc(OC)ccc3OC)C2)c[nH]1 (centres undefined)	n	n	x	x	x
Cc1ccc(S(=O)(=O)c2cn(C)c3cc(N4CCN(C)CC4)c(F)cc3c2=O)c(C)c1	n	x	x	x	x
Cc1ccc(NC2=C(C(=O)c3ccccc3)N(C)S(=O)(=O)c3ccccc32)cc1	-12	n	-28%	n	n	KCNQ2 patch conf=n
COc1cc(NC(=O)c2cc3cccc(OC)c3o2)cc(C(=O)Nc2cccc(C(F)(F)F)c2)c1	-7.64	n	n	n	n
CCN(CC)C(=O)Oc1ccc(Cl)c2cccnc12	n	x	x	x	x
Cc1ccccc1NC(=O)CC(O)(C(F)(F)F)C(F)(F)F	n	n	x	x	x
Oc1ccc(Nc2nc(-c3ccc4ccccc4c3)cs2)cc1	n	x	x	x	x
CSc1ccc(/C=C2\C(=N)N3N=C(CC(=O)N4CCCCC4)SC3=NC2=O)cc1	n	n	x	x	x
CCOC(=O)C1=C(COC(=O)COc2ccc(OCC)cc2)NC(=O)NC1C (centres undefined)	n	n	x	x	x
C=C(C)CSC1=C(C#N)C(c2ccccc2)CC(=O)N1 (centres undefined)	n	x	x	x	x
O=C(Nc1cccnc1)c1cc(-c2cccc(Br)c2)nc2ccccc12	-6.7	n	-28%	n	n	KCNQ2 patch conf=n
COc1ccc(NC(=O)c2cc(S(=O)(=O)N(Cc3ccccc3)c3ccccc3)ccc2Cl)cn1	n	x	x	x	x
CCOc1ccc(NS(=O)(=O)c2ccc(NC(C)=O)c(OC)c2)cc1	n	x	x	x	x
Cc1ccc(C)c(NC(=O)c2sc(Cl)nc2-c2ccccc2)c1	-8	n	n	n	n
O=C(Cc1csc(-c2ccccc2)n1)NCc1ccc(F)cc1	n	x	x	x	x
CCCN(CCC)C(=O)c1cc(-c2ccc3c(c2)OCO3)nc2ccccc12	-8.5	n	-26%	n	n	KCNQ2 patch conf=+
Oc1ccc(CN2CCCCC2)c2cccnc12	n	n	x	x	x
COc1ccccc1OCCCCOc1ccccc1C(C)=O	n	n	x	x	x
CC(C)N(C(=O)c1nn(C)c2c1CSc1ccccc1-2)C1CCCCC1	-8.65	n	-26.5%	n	n	KCNQ2 patch conf=n
COc1ccc(-c2nc(CSCC(=O)NC3CCCc4ccccc43)c(C)o2)cc1OC (centres undefined)	-10	n	n	n	n
CCOc1cc(N2CCOCC2)c(OCC)cc1NC(=O)COC(=O)c1ccccc1C	n	n	x	x	x
COc1cccc(NC(=O)N2CCCC2C(=O)NCc2ccc(Cl)cc2)c1 (centres undefined)	n	n	x	x	x
SMILES	KCNQ2 inh	KCNQ2 pot	KCNQ2 inh conf	KCNQ1 spec	CHO parental ctr	others
O=C(C1=C[C@H](c2ccccc2)C[C@H](OCc2ccc(CO)cc2)O1)N1CCN(Cc2ccccc2)CC1	n	x	x	x	x
CC(C)CC(O)(c1ccccc1)C(CN1CCOCC1)c1ccccc1 (centres undefined)	n	x	x	x	x
O=C(CCN1CCOCC1)c1ccc(Cl)cc1	n	x	x	x	x
Cc1ccccc1SCC(=O)Nc1cc(C(F)(F)F)ccc1N1CCOCC1	-9.5	n	-30%	n	n	KCNQ2 patch conf=n
CCCCN(CCCC)CCNC(=O)CN1C(=O)COc2ccc(S(=O)(=O)N3CCC(C)CC3)cc21	n	x	x	x	x
CC1OC(Oc2c(-c3cc(O)c(O)c(O)c3)oc3cc(O)cc(O)c3c2=O)C(O)C(O)C1O (centres undefined)	n	x	x	x	x
Cc1ccccc1NC(=O)c1cccc2c1C(=O)N(C1CCCCC1)C2	n	x	x	x	x
CCCNc1c(NS(=O)(=O)c2ccc3c(c2)CCCC3)c(=O)oc2ccccc12	n	x	x	x	x
COC(=O)C1=NN(C(=O)c2ccccc2)C(C)(O)C1 (centres undefined)	n	n	x	x	x
CCOC(=O)c1cnc(SCCN2CCOCC2)nc1N	n	x	x	x	x
NC(=O)c1ccc(Cc2ncc(C(F)(F)F)cc2Cl)s1	n	x	x	x	x
COc1ccc(CC(=O)Oc2ccc(C)cc2Br)cc1S(=O)(=O)N1CCOCC1	n	x	x	x	x
COc1ccc(NC(=S)N(Cc2ccccn2)Cc2ccccc2Cl)cc1	-7.9	n	n	n	n
CN(CC(=O)Nc1ccc([N+](=O)[O-])cc1Br)Cc1c(F)cccc1Cl	-11.2	n	n	n	n
COc1cccc(CNC(=O)c2ccc(C3SCCS3)cc2)c1	n	n	x	x	x
CCOC(=O)C1(Cc2ccc(Cl)cc2)CCN(C(=O)CCc2ccncc2)CC1	n	n	x	x	x
Cc1onc(-c2c(F)cccc2Cl)c1C(=O)ONC(=O)c1ccco1	n	n	x	x	x
Cc1ccc(Nc2nc(CSc3nnnn3-c3ccccc3)cs2)cc1	n	x	x	x	x
CCCCn1c(NCc2ccc3c(c2)OCO3)nc2ccccc21	-8.5	n	-33%	n	n	KCNQ2 patch conf=+
COc1ccc(Cl)cc1NC(=O)C(C)N(C)Cc1ccc(C(F)(F)F)cc1 (centres undefined)	-6.8	n	-45%	-52%	-39%	KCNQ2 patch conf=n
CCc1nc(N(CC)CC)c2oc3ccccc3c2n1	n	x	x	x	x
CN(c1ccccc1C(=O)NCc1ccccc1Cl)S(=O)(=O)c1ccccc1	-10	n	n	n	n
COc1ccc(NC(=O)CN(C)S(=O)(=O)c2ccc3c(c2)c(=O)n(C)c(=O)n3C)cc1	n	n	x	x	x
COc1ccc(Nc2ccccc2NC(=O)c2ccccc2Br)cc1	-9.6	n	-22%	n	n	KCNQ2 patch conf=+
O=C(COC(=O)Cc1cccc(C(F)(F)F)c1)Nc1ccccc1	n	n	x	x	x
SMILES	KCNQ2 inh	KCNQ2 pot	KCNQ2 inh conf	KCNQ1 spec	CHO parental ctr	others
Cc1nc(Cl)c(C#N)cc1-c1ccccc1	n	n	x	x	x
Cc1cc(C)c2c(NC(=O)CCl)nn(C)c2n1	n	n	x	x	x
O=C(Nc1cc(Cl)cc(Cl)c1)C(NCC1CCCO1)c1ccccc1 (centres undefined)	-7.8	n	n	n	n
Cc1cc(C)n(-c2nc3ccccc3nc2N2CCN(S(=O)(=O)c3ccc(F)c(C)c3)CC2)n1	n	x	x	x	x
O=C1c2ccccc2NC(c2ccc(O)c(O)c2)N1c1ccccc1Cl (centres undefined)	n	n	x	x	x
Cc1cccc(-n2nc3c(c2NC(=O)c2ccc(Br)o2)CSC3)c1	-9	n	-28%	n	n	KCNQ2 patch conf=n
CC1CCCCC1NS(=O)(=O)c1ccc2c(c1)CC(=O)N2C (centres undefined)	n	x	x	x	x
CCN(CC(=O)Nc1ccc2c(c1)OCCO2)C(=O)c1cccc(OCC(C)C)c1	n	n	x	x	x
CC(C)NC(C(=O)Nc1cc(Cl)cc(Cl)c1)c1ccccc1 (centres undefined)	-8.1	n	-36%	n	n	KCNQ2 patch conf=n
O=C(NCCCNC(=O)c1cccnc1)c1ccc(Cl)cc1	n	n	x	x	x
